B1: unnamed (peptide)
chain: WNQWQEWTTDHGVLLE
B2: unnamed (peptide)
chain: EPGHWMEWIWDTIELE
B3: unnamed (peptide)
chain: GFEFHPVYDWNNNIQK
B4: unnamed (peptide)
chain: MEKDMNGNMAVFEMHH
B5: unnamed (peptide)
chain: PNVGEWQYNLSYIWEM
B6: unnamed (peptide)
chain: EHSFLFEDWMWEGKDH
B7: unnamed (peptide)
chain: QERNHHDPHALWESLF
B8: unnamed (peptide)
chain: YPQWLASSRGEMNNNI
B9: unnamed (peptide)
chain: HELHGHLGPYGYPAGT
B10: unnamed (peptide)
chain: NPHSHQQFMQAVENHI
B11: unnamed (peptide)
chain: MEWVEVYTKTDYAFPP
B12: unnamed (peptide)
chain: REMLDYYQGVWVPPVS
B13: unnamed (peptide)
chain: GFLDPNQNIVRETLIL
B14: unnamed (peptide)
chain: MLFDDEAMYNWQWHLM
B15: unnamed (peptide)
chain: AGPDWNHNRLTFNHPQ
B16: unnamed (peptide)
chain: AYVWDDWVWTSLPWVE
B17: unnamed (peptide)
chain: EMHWMDIWDSLLPESK
B18: unnamed (peptide)
chain: HSEIWLMTYLDSLAMY
B19: unnamed (peptide)
chain: KQDYLNVTDWNNNAVM
B20: unnamed (peptide)
chain: EQWTWEPMWEWMTITD
B21: unnamed (peptide)
chain: EVMYDWNGNASSLLMM
B22: unnamed (peptide)
chain: HLEQDWNGNWLMNEKD
B23: unnamed (peptide)
chain: MDFTDVNGNLLNAFTA
B24: unnamed (peptide)
chain: RFPMYDHNANLLPLPQ
B25: unnamed (peptide)
chain: MDWNNNWNHSLESTQN
B26: unnamed (peptide)
chain: QMDYNQNMPSIQWARE
B27: unnamed (peptide)
chain: MPLHEWEAGWPWEVVG
B28: unnamed (peptide)
chain: QNNFIQLQEWHWLEGW

Target: T1, TDRD1 261-449 TUDOR (domain begin residue: 261, domain end residue: 449), Q9BXT4
T1 chain: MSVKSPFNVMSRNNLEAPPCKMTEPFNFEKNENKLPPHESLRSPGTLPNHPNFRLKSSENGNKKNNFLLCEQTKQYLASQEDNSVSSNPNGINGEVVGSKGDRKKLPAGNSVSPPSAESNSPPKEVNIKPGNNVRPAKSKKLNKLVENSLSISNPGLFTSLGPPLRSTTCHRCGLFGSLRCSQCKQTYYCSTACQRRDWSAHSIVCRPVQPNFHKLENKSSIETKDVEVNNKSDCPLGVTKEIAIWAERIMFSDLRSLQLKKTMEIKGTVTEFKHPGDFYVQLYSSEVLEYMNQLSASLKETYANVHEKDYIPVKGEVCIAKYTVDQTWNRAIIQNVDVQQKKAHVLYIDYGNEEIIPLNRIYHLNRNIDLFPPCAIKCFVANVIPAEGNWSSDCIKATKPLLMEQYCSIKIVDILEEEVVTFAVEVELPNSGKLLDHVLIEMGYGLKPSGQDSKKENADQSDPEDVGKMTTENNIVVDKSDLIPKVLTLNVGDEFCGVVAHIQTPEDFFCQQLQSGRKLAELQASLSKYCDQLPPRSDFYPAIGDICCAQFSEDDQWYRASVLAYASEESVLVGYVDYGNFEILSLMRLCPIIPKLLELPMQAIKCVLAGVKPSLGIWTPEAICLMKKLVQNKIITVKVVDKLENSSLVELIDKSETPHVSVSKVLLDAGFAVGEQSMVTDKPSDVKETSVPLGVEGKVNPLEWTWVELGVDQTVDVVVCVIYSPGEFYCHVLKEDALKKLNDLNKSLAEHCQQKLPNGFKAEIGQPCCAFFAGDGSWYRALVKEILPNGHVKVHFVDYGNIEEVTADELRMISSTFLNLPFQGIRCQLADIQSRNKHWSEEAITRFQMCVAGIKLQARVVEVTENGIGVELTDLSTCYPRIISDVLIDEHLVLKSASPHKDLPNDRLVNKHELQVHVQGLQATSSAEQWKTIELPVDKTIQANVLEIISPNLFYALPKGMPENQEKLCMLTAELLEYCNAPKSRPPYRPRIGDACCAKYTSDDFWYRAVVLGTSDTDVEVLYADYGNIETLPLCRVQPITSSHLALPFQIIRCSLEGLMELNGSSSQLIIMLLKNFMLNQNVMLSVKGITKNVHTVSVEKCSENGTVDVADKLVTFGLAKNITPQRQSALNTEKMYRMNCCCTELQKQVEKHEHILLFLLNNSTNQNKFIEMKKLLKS
Test: phage ELISA signal ratio (GST-PRM binding over GST background); higher = stronger binding of peptide-phage to the PRM
Method in brief: (§1)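 Five rounds of selection were carried out against human peptide recognition domains fused to the C-terminus of glutathione S-transferase (GST) and expressed in 96-well plates. The M13 phage library presented randomized hexadecapeptides, cysteine-free and glycine-flanked, on the gene-8 major coat protein. For each value, the phage ELISA signal on the GST-domain fusion was divided by the signal on GST alone.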

| Binder | phage ELISA signal ratio |
| --- | --- |
| B1 | 7.12 |
| B2 | 9.32 |
| B17 | 7.87 |
| B27 | 7.35 |

Target: T2, SPSB2 26-221 SPRY (domain begin residue: 26, domain end residue: 221), Q99619
T2 chain: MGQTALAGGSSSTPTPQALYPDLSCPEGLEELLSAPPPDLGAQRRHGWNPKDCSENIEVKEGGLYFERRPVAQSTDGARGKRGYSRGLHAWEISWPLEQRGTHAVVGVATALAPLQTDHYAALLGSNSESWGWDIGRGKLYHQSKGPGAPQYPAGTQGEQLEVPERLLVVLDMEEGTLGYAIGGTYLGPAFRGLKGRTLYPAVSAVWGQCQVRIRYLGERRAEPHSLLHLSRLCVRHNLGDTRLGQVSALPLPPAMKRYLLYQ
Test: as above
Method in brief: as §1

| Binder | phage ELISA signal ratio |
| --- | --- |
| B3 | 36.6 |
| B4 | 39.2 |
| B8 | 36.2 |
| B13 | 34.2 |
| B15 | 35.2 |
| B19 | 44.7 |
| B21 | 35.3 |
| B22 | 41.2 |
| B23 | 38.3 |
| B24 | 38.1 |
| B25 | 36.1 |

Target: TLN1 309-401 IRS (domain begin residue: 309, domain end residue: 401), Q9Y490
Test: as above
Method in brief: as §1

TLN1 309-401 IRS (domain begin residue: 309, domain end residue: 401), Q9Y490, sequence (Q9Y490 whole entry): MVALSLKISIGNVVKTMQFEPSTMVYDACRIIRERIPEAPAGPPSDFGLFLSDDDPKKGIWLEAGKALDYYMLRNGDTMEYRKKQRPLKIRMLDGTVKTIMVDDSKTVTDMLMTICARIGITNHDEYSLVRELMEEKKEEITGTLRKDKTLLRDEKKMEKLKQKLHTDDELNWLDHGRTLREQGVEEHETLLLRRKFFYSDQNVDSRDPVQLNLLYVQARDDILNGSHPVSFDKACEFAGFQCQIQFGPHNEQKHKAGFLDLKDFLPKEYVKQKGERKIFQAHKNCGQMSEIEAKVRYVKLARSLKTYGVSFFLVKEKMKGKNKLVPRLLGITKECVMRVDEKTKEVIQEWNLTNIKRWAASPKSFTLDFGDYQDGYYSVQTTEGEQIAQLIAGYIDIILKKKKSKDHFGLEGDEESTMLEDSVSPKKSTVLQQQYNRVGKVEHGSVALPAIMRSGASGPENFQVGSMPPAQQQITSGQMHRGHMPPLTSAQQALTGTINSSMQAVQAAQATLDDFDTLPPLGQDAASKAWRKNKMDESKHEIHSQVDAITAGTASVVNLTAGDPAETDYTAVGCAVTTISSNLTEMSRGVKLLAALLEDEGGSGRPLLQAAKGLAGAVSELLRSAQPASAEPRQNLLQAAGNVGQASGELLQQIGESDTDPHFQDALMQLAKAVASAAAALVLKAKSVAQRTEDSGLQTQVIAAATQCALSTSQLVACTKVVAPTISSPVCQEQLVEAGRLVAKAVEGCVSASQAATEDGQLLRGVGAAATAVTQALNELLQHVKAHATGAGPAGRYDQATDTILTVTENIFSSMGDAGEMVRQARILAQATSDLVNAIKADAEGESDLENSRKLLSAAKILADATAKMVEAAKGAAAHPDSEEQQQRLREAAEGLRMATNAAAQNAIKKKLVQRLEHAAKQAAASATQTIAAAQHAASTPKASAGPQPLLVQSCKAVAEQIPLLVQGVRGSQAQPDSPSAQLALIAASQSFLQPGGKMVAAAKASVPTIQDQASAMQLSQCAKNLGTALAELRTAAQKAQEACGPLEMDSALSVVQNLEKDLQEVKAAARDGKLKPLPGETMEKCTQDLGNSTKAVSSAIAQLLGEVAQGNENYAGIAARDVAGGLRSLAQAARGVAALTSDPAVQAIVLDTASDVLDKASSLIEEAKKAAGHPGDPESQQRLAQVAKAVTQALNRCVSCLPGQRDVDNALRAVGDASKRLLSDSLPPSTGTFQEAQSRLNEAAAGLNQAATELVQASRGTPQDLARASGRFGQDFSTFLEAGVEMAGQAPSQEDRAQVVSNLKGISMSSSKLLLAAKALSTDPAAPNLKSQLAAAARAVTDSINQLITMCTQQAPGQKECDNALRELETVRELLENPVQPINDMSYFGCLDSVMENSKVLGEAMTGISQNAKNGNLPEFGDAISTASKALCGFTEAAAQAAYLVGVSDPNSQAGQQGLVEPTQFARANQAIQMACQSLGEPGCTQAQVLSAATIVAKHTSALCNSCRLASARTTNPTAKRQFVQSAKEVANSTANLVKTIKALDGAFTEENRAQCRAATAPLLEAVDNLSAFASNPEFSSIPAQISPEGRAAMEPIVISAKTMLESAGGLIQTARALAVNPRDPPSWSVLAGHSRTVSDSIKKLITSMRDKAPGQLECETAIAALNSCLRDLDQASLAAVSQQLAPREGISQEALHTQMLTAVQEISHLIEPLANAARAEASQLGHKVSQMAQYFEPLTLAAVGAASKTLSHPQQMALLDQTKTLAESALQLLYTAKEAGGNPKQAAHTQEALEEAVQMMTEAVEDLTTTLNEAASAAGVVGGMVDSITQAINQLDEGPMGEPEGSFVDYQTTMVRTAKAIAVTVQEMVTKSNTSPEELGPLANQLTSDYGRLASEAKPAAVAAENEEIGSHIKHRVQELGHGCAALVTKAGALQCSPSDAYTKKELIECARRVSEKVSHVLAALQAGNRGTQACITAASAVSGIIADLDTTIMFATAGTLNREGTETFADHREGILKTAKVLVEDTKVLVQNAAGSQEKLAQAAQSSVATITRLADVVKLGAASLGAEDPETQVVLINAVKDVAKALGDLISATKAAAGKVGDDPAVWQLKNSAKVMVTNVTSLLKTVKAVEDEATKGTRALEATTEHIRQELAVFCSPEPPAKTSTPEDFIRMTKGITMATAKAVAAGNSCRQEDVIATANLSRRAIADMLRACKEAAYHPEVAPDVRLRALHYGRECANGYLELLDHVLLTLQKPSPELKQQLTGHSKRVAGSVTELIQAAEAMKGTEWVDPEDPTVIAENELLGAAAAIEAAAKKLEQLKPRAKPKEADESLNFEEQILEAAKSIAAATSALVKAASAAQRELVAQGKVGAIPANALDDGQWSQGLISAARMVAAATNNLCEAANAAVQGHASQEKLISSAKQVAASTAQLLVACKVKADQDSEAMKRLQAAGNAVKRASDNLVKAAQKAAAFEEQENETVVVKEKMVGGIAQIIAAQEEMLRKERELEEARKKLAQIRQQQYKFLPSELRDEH

| Binder | phage ELISA signal ratio |
| --- | --- |
| B5 | 15.5 |

Target: T3, TERF1 58-268 TRF (domain begin residue: 58, domain end residue: 268), P54274
T3 chain: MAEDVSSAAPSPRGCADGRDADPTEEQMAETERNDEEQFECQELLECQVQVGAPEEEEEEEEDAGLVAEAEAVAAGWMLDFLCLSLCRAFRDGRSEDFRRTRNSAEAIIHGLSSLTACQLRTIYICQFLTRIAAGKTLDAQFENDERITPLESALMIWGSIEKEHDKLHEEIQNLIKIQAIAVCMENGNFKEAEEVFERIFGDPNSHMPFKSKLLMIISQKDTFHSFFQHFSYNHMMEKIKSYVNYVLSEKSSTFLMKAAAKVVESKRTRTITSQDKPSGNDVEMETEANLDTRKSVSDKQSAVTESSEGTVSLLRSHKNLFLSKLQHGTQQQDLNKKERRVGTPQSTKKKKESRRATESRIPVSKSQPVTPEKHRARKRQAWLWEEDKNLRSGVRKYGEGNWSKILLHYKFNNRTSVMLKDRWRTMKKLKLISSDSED
Test: as above
Method in brief: as §1

| Binder | phage ELISA signal ratio |
| --- | --- |
| B6 | 5.48 |
| B14 | 12.2 |

Target: T4, STAM 1-143 VHS (domain begin residue: 1, domain end residue: 143), Q92783
T4 chain: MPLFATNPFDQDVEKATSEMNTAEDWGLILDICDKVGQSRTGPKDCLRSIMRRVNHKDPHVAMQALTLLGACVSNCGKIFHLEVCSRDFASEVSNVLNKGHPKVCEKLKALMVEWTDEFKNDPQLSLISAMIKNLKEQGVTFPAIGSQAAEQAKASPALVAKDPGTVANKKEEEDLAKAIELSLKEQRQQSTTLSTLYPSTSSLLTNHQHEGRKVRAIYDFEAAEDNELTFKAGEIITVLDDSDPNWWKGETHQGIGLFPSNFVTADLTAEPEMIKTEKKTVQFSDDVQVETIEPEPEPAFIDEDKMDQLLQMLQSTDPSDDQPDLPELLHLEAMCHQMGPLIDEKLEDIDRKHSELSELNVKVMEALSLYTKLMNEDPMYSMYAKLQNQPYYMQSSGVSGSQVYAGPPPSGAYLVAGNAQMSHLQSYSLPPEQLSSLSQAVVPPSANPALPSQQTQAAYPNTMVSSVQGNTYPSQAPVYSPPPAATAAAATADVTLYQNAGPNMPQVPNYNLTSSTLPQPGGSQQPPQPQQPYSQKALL
Test: as above
Method in brief: as §1

| Binder | phage ELISA signal ratio |
| --- | --- |
| B7 | 20.8 |
| B10 | 22.2 |
| B16 | 6.69 |
| B18 | 13 |

Target: T5, TDRKH 290-430 TUDOR+SNase (domain begin residue: 290, domain end residue: 430), Q9Y2W6
T5 chain: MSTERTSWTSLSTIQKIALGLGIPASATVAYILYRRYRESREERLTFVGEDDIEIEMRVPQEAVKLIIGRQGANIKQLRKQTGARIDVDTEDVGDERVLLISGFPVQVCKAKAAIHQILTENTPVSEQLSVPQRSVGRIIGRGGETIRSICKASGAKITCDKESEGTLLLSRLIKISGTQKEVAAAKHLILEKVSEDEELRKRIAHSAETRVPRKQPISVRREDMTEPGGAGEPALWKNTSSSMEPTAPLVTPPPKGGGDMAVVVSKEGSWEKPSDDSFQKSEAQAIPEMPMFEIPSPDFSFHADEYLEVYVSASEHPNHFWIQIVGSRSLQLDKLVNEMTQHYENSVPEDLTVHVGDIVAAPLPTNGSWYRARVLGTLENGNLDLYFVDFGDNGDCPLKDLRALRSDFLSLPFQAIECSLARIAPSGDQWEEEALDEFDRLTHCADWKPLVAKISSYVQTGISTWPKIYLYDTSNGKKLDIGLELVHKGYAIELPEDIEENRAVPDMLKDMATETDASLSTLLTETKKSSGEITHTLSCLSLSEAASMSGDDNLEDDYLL
Test: as above
Method in brief: as §1

| Binder | phage ELISA signal ratio |
| --- | --- |
| B9 | 7.85 |
| B12 | 4.26 |

Target: TLN2 312-417 IRS (domain begin residue: 312, domain end residue: 417), Q9Y4G6
Test: as above
Method in brief: as §1

TLN2 312-417 IRS (domain begin residue: 312, domain end residue: 417), Q9Y4G6, sequence (Q9Y4G6 whole entry): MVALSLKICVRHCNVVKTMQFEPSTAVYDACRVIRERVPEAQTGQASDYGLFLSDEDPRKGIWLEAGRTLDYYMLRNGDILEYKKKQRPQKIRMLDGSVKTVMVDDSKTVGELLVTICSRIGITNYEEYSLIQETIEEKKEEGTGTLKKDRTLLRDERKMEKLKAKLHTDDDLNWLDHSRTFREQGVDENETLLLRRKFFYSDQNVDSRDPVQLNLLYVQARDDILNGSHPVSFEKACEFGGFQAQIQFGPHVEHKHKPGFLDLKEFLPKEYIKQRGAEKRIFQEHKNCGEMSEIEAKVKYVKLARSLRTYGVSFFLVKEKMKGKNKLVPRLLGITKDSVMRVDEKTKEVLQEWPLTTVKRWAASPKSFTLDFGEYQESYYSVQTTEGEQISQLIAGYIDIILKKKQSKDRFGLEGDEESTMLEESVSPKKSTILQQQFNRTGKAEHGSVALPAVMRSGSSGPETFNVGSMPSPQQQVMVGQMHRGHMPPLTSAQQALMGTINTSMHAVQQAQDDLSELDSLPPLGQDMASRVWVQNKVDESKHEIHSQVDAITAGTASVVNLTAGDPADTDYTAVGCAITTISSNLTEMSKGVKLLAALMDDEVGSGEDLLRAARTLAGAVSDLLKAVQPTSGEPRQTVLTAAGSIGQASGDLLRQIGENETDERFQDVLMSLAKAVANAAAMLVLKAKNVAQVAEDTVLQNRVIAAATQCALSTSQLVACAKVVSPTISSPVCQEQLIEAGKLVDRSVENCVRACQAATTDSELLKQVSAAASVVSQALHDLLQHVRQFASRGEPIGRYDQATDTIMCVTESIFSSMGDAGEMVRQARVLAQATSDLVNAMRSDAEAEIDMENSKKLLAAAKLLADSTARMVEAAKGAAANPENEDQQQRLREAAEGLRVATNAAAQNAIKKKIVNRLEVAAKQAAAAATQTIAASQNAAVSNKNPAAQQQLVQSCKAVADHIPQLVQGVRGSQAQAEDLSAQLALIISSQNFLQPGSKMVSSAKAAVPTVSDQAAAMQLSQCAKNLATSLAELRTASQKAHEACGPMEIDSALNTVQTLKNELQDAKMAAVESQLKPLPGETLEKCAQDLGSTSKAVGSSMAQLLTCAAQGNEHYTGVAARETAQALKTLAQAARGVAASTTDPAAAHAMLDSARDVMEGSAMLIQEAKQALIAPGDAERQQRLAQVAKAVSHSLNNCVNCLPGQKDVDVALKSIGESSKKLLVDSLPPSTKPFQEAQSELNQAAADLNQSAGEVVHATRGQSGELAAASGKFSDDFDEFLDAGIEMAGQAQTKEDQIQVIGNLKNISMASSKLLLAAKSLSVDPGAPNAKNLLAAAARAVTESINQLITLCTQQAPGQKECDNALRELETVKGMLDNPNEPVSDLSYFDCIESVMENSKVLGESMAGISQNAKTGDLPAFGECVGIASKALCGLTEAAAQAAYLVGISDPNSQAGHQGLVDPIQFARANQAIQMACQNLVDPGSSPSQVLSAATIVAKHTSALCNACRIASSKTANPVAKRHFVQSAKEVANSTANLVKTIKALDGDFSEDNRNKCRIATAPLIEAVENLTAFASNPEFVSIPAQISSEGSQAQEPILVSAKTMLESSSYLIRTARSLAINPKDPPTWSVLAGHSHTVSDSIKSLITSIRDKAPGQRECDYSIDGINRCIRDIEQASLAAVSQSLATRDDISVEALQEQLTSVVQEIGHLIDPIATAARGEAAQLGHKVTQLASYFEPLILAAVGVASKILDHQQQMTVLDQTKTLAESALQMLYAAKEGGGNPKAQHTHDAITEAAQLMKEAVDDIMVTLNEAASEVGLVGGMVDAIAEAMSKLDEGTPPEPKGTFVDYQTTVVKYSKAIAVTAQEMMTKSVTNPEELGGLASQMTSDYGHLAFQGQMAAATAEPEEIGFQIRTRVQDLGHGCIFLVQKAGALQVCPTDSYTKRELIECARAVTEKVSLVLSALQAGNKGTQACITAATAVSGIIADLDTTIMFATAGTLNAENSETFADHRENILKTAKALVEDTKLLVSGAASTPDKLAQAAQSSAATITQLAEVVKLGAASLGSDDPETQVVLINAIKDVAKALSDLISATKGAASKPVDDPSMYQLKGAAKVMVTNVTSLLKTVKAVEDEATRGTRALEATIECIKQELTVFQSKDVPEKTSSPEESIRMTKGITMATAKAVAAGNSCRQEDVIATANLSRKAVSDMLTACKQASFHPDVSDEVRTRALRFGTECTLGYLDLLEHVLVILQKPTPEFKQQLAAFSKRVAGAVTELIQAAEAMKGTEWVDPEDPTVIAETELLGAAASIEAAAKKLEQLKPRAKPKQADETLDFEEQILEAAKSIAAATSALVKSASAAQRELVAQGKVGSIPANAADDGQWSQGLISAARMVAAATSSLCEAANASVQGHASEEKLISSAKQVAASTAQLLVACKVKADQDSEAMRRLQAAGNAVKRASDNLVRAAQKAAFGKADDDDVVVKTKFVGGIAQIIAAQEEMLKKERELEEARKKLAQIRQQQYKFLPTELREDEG

| Binder | phage ELISA signal ratio |
| --- | --- |
| B11 | 17.8 |
| B28 | 11.2 |

Target: T6, TCEA2 231-299 TFIIS_C (domain begin residue: 231, domain end residue: 299), Q15560
T6 chain: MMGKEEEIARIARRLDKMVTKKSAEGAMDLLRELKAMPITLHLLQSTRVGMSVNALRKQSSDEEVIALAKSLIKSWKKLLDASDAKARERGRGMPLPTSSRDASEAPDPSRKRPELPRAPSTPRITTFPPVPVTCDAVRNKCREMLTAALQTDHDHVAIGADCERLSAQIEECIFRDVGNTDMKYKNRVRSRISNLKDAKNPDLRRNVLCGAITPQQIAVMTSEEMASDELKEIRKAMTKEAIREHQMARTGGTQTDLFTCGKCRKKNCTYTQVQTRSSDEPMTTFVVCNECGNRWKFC
Test: as above
Method in brief: as §1

| Binder | phage ELISA signal ratio |
| --- | --- |
| B20 | 5.86 |

Target: T7, SPSB4 1-273 SPRY (domain begin residue: 1, domain end residue: 273), Q96A44
T7 chain: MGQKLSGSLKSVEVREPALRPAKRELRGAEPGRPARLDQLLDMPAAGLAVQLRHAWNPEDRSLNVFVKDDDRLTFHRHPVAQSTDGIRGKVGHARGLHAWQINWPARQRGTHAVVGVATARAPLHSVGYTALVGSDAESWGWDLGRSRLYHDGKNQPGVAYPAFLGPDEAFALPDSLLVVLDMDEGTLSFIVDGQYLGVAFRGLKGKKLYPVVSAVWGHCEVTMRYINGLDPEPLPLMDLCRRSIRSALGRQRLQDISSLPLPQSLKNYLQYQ
Test: as above
Method in brief: as §1

| Binder | phage ELISA signal ratio |
| --- | --- |
| B26 | 8.15 |
